TROY signal inh – inhibitors of TROY-dependent NF-kB signaling; Q293 LMP1-TROYcd NF-kB luciferase reporter, 4 h; inhibition, % at 10 µM; 0.98% of 360,000 active;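 active = compounds whose plate-normalised and pattern-corrected inhibition of the luciferase reporter signal at the single screening dose is 50% or more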
EWS-Fli inh – blocks EWS/Fli oncoprotein-driven transcription; A673 NR0B1-luciferase reporter, viability-normalised; inhibition, % at 12.6 µM; 0.67% of 350,000 active; AID 651661;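 active = mean inhibition of at least 50% after viability correction, with every replicate also passing that limit; inconclusive = mean reaches 50% but only one of two replicates passes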;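 also: firefly luciferase signal divided by Alamar Blue viability fluorescence both relative to DMSO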
PAX8 reporter – PAX8 transcriptional activity inhibition. RMG-I TPO-luciferase reporter, SteadyGlo, 24 h. inhibition, % at 12.6 µM. 1.2% of 360,000 active. AID 652154;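 active = mean replicate inhibition at least 60% with every replicate also reaching 60%; inconclusive = only one of the two criteria is met; inactive = mean below 60% and not all replicates reaching 60%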;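 also: luciferase light reporting Pax8 driven TPO promoter activity; plate controls were median of neutral control wells for no effect and mitoxantrone controls for full effect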
LGR2 antag – inhibitors of bursicon-induced Drosophila LGR2 receptor cAMP signaling | HEK293 LGR2, CRE-luciferase, bursicon-stimulated, 4 h | inhibition, % at 9.99 µM | 0.35% of 380,000 active;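 active = drop in luminescence signal, shown as inhibition above about 50% in the replicate tests, limit read from the data, passing the limit was not always enough; inconclusive = probably only some replicates passing the limit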;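 also: agonist challenge used bursicon conditioned medium at about half maximal strength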
TWEAK-Fn14 inh – inhibitors of TWEAK-Fn14 interaction signaling | TWEAK-stimulated Fn14 reporter cells, luciferase luminescence, 8 h | AID 1159606 | 2% of 360,000 active | inhibition, % at 10 µM; in the data active = inhibition above about 50%
EBV LMP1 NFkB – Epstein-Barr LMP1 NF-kappaB reporter inhibition; LMP1-induced NF-kappaB luciferase reporter cells, luminescence; inhibition, % at 12.5 µM; 0.69% of 350,000 active; AID 504558; in the data active = inhibition above about 41%; inconclusive = no clear call, values can overlap the other calls;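 also: 0% = neutral control wells and 100% = reference inhibitor control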
Starred values were filed as active, the others as inactive; ? = inconclusive; · = no result shown. A selection: hits, their analogues and other compounds. The true share with any hit is near 3.1%.

SMILES	TROY signal inh	EWS-Fli inh	PAX8 reporter	LGR2 antag	TWEAK-Fn14 inh	EBV LMP1 NFkB
CN(CCOc1ccc(Cl)cc1)C(=O)c1cccc(S(=O)(=O)N2CCN(Cc3ccccc3)CC2)c1	39	17	34	8	57*	18
Cc1noc(C)c1NC(=O)N(C)C[C@H]1Oc2ccc(NS(=O)(=O)c3cn(C)cn3)cc2CC(=O)N([C@H](C)CO)C[C@H]1C	·	-2	-7	-7	·	·
C=CCn1c(SCC(=O)N2CCN(c3ccccc3)CC2)nnc1-c1ccco1	-8	·	·	-7	4	-3
Cc1ccc(S(=O)(=O)N2[C@@H](c3ccc(C(C)(C)C)cc3)C(C(=O)O)=CC[C@H]2c2ccc(C(C)C)cc2)cc1	87*	-17	0	18	94*	4
CNC[C@@H]1Oc2ccc(NC(=O)C3CC3)cc2C(=O)N([C@@H](C)CO)C[C@H]1C	·	-10	15	1	·	·
O=C(NCC(c1ccco1)N1CCc2ccccc21)C(=O)Nc1ccc(F)cc1F (stereo unspecified)	13	58*	30	13	9	-3
CCN1C(=O)CCN(C2CCCC2)c2nc(Nc3ccc(C(=O)NC4CCN(C)CC4)cc3OC)ncc21	-15	62*	-106	-1	8	-2
Cc1cccc2nc(CSc3nnnn3-c3ccccc3)cn12	-8	·	-14	·	1	-8
COc1ccc(NCc2nnc(SCC(=O)c3ccc(OC)cc3)n2C)cc1	-39	·	·	·	-31	-15
COc1ccc(C2c3[nH]c4ccccc4c3CCN2Cc2cccn2-c2ncccn2)cc1C (stereo unspecified)	71*	22	10	7	56*	6
Cc1cc(Br)ccc1OCCn1ccnc1	1	8	73*	-12	5	-41
CSc1nc2cc(Oc3cccc(Cl)c3Cl)c(Cl)cc2[nH]1	56*	1	-10	·	23	5
CCOc1ccc(C(=O)C(CCC(CN(C)C)C(=O)c2ccc(OCC)cc2)CN(C)C)cc1 (stereo unspecified)	50*	·	112*	37	102*	67*
Cc1ccc(-n2cccc2/C=C2/C(=N)N3C(=NC2=O)SN=C3S(C)(=O)=O)cc1	32	·	-12	-6	-19	-4
O=C(CCc1ccccc1O)N/N=C/c1ccc(Sc2cccc3cccnc23)o1	-8	·	7	·	109*	11
CC(CCc1ccccc1)NC(=O)CNC(=O)c1cccs1 (stereo unspecified)	5	·	19	16	61*	-1
OC[C@H]1Nc2ccc(C#Cc3ccc(F)cc3)cc2[C@@H]2[C@H]1CCN2Cc1ccc2c(c1)OCO2	·	0	-15	5	·	·
CC(=O)NCCc1ccc(S(=O)(=O)Nc2ccc3c(c2)OCCO3)cc1	43	6	-8	-22	55*	9
O=C(Nc1cc(C(F)(F)F)ccc1N1CCOCC1)c1ccccc1F	·	·	·	·	62*	4
O=C(Cc1cccs1)Nc1cccc(-c2nc3cc4ccccc4cc3[nH]2)c1	57*	-68	16	5	74*	-66
CCOC(=O)c1ccccc1NS(=O)(=O)c1ccc(OCC)cc1	2	·	·	·	18	-14
CCC(=O)Nc1ccc2c(c1)C(=O)N(C)C[C@@H](OC)[C@@H](C)CN(C(=O)c1ccc(F)cc1)[C@@H](C)CO2	·	6	·	15	·	·
Cc1ccc(NC(=O)c2ccc3c(c2)OCCO3)cc1C	47	40	19	77*	85*	29
C[C@@H]1CN([C@@H](C)CO)C(=O)Cc2cc(NC(=O)Cc3ccccc3)ccc2O[C@@H]1CN(C)Cc1ccncc1	·	-7	18	11	·	·
CN(C)c1ccc(/C=C(\C#N)c2ccccn2)cc1	74*	·	26	93*	94*	60*
SMILES	TROY signal inh	EWS-Fli inh	PAX8 reporter	LGR2 antag	TWEAK-Fn14 inh	EBV LMP1 NFkB
O=C(Nc1ccc2c(c1)[C@@H]1C[C@H](CC(=O)N3CCc4ccccc4C3)O[C@@H](CO)[C@@H]1O2)C1CCOCC1	·	-6	-3	2	·	·
COCC(=O)N(C)C[C@@H]1[C@@H](c2ccc(-c3cccnc3)cc2)[C@H](CO)N1C(C)=O	·	4	-42	-11	·	·
COc1ccc(-c2[nH]ncc2CNC(C)CCn2cccn2)c(F)c1 (stereo unspecified)	-4	5	2	4	18	-3
Cc1nc(N2CCN(C(=O)COc3ccccc3)CC2)c2c(C)c(C)sc2n1	39	·	21	·	50*	8
COc1ccc(S(=O)(=O)Nc2cccc3c2O[C@H](CN(C)C(=O)NC2CCCCC2)[C@H](C)CN([C@@H](C)CO)C3=O)cc1	·	-15	·	-3	·	·
C[C@H]1CN([C@@H](C)CO)C(=O)c2cc(NC(=O)C3CC3)ccc2O[C@@H]1CN(C)Cc1ccc(Cl)c(Cl)c1	·	-5	·	17	·	·
NC(=S)N/N=C\c1c2ccccc2cc2ccccc12	-19	-5	9	-14	-21	-55
O=C1C(=Cc2ccc(F)cc2)Cc2ccccc21	-59	-55	-68	-16	-35	·
Cc1cc(C)c2nc(Cl)c(CN(Cc3ccco3)C(=O)Nc3ccccc3C)cc2c1	4	56*	·	-11	17	8
CN(C)CCNC(=O)c1cccc2nc3cccc(F)c3nc12	-95	56*	7	37	-51	-1
Nc1ccc(-c2nc3ccccc3s2)cn1	-54	-85	-205	-78	4	-13
CCOc1cc(C(=O)NCc2ccccc2)ccc1OCC(=O)N1CCOCC1	-18	12	0	0	-15	0
CC(=O)c1c(C)[nH]c(C(=O)OCC(=O)Nc2ccc(C)cc2[N+](=O)[O-])c1C	41	·	19	1	63*	-2
O=C1C(=O)c2ccccc2C([O-])=C1[n+]1ccccc1	-1	-45	10	-6	-3	-19
COc1cc2c(cc1OC)C(C)N(C(=O)c1cc(C)on1)CC2 (stereo unspecified)	42	53*	41	-7	-6	17
C[C@H]1CN([C@@H](C)CO)C(=O)Cc2cc(NC(=O)CCCCCC(=O)Nc3ccccc3N)ccc2O[C@H]1CN(C)C(=O)Nc1cccc2ccccc12	·	34	14	4	·	·
C[C@H](CO)N1C[C@H](C)[C@H](CN(C)C(=O)Nc2cccc3ccccc23)Oc2ncc(/C=C/c3ccccc3)cc2C1=O	·	1	53	14	·	·
COc1cc(-c2cc(OC)c3c(C)oc(C)c3c(=O)c2)ccc1O	5	18	·	2	5	3
O=[N+]([O-])c1ccc(O)c(/C=N/n2cnnc2)c1	15	·	15	-18	5	-2
CCS(=O)(=O)c1cc([N+](=O)[O-])c(Sc2ccccc2NC(C)=O)s1	68*	1	23	30	61*	-8
C[C@H](CO)N1C[C@H](C)[C@H](CN(C)Cc2ccc(Oc3ccccc3)cc2)Oc2c(NS(C)(=O)=O)cccc2C1=O	·	-2	3	-32	·	·
COc1ccccc1NS(=O)(=O)c1cc([N+](=O)[O-])ccc1N/N=C/c1c[nH]c2ccccc12	52*	·	33	·	56*	-11
CC1=NN(c2ccc(C)c(C)c2)C(=O)/C1=C\C=C\c1ccc([N+](=O)[O-])o1	33	67*	70*	·	86*	23

Source: PubChem BioAssay
